{"source": "PubChem BioAssay (NCATS)", "note": "Inconclusive results are not listed. A call without a number means that no potency is given here. The source made the active and inactive calls. Unless noted, no rule for the calls is given here.", "data": [{"tested_on": "not listed separately", "test": "qHTS assay for cell viability of the p53RE-bla HCT-116 cell line (AID 743292; active = well fitted cell-killing curve with a large enough effect; also: nearly all actives have a fitted effect of over 55% in size; also: potency is read from the fitted curve at half-maximal effect)", "settings": "p53RE-bla HCT-116 viability, ATP luminescence, 16 h; series mostly up to 95 µM", "in_short": "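Readout: CellTiter-Glo luminescence after 30 min RT. Treatment: compounds in DMSO, 16 h, 37 C. Cells: CellSensor p53RE-bla HCT-116, 4,000/well, preincubated 5 h.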", "values": [{"smiles": "CCOP(=O)(OCC)Oc1nc(Cl)c(Cl)cc1Cl", "Potency": "inactive"}, {"smiles": "N#CC(Br)(Br)C(N)=O", "Potency": "inactive"}, {"smiles": "CON=C(C(=O)OC)c1ccccc1CO/N=C(\\C)c1cccc(C(F)(F)F)c1", "Potency": "inactive"}, {"smiles": "ClC1=C(Cl)[C@]2(Cl)[C@H]3[C@H]([C@@H]4C=C[C@H]3C4)[C@]1(Cl)C2(Cl)Cl", "Potency": "44.7 µM (active)"}, {"smiles": "CC1(C)CCC(Cc2ccc(Cl)cc2)C1(O)Cn1cncn1", "note": "(stereo unspecified)", "Potency": "inactive"}, {"smiles": "CC(C)NC(=O)N1CC(=O)N(c2cc(Cl)cc(Cl)c2)C1=O", "Potency": "inactive"}, {"smiles": "CCOCn1c(-c2ccc(Cl)cc2)c(C#N)c(Br)c1C(F)(F)F", "Potency": "6.31 µM (active)"}, {"smiles": "[CH3][Sn]([CH3])([Cl])[Cl]", "Potency": "inactive"}]}, {"target": "Nuclear receptor subfamily 1 group I member 2 (Rattus norvegicus) (UniProt Q9R1A7)", "sequence (Q9R1A7 whole entry, looked up)": "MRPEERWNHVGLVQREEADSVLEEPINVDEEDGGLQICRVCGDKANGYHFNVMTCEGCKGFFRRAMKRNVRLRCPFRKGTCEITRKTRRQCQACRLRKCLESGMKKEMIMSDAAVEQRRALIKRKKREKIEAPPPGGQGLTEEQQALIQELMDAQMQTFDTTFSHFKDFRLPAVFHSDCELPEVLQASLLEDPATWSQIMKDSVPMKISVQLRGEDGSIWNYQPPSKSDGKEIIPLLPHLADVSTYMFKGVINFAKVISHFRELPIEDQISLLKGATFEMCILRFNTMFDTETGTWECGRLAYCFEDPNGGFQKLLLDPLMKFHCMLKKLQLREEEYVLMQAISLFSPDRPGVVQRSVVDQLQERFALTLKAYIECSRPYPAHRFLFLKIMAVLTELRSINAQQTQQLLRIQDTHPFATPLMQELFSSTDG", "test": "qHTS assay for small molecule activators of the rat pregnane X receptor (rPXR) signaling pathway (AID 651751)", "settings": "rPXR reporter cells, luciferase (One-Glo), 24 h", "values": [{"smiles": "CCOP(=O)(OCC)Oc1nc(Cl)c(Cl)cc1Cl", "max response": "2.55% (inactive)"}, {"smiles": "CON=C(C(=O)OC)c1ccccc1CO/N=C(\\C)c1cccc(C(F)(F)F)c1", "max response": "-14.4% (inactive)"}, {"smiles": "ClC1=C(Cl)[C@]2(Cl)[C@H]3[C@H]([C@@H]4C=C[C@H]3C4)[C@]1(Cl)C2(Cl)Cl", "max response": "7.41% (inactive)"}, {"smiles": "[CH3][Sn]([CH3])([Cl])[Cl]", "max response": "-0.47% (inactive)"}]}, {"tested_on": "not listed separately", "test": "qHTS assay for small molecule activators of the human pregnane X receptor (PXR) signaling pathway (AID 720659)", "settings": "DPX-2 HepG2 CYP3A4-luciferase, 24 h; series mostly up to 92.3 µM", "values": [{"smiles": "CCOP(=O)(OCC)Oc1nc(Cl)c(Cl)cc1Cl", "outcome": "inactive"}, {"smiles": "N#CC(Br)(Br)C(N)=O", "outcome": "inactive"}, {"smiles": "CCOCn1c(-c2ccc(Cl)cc2)c(C#N)c(Br)c1C(F)(F)F", "outcome": "inactive"}, {"smiles": "[CH3][Sn]([CH3])([Cl])[Cl]", "outcome": "inactive"}]}]}
